Screening data as filed in PubChem.
Shown are actives, neighbours in structure and some others; about 3.4% of the full set was active somewhere.
sPLA2-III inh: Blocks human group III sPLA2 activity; 0.56% of 370,000 active; QFRET BODIPY PC-A2 liposome hydrolysis, fluorescence; Q9NZ20; inhibition, % at 12.2 µM; AID 743126;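 active = inhibition above mean plus 3 SD of compounds lying within the high and low control bounds, cut at about 19% in these data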;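 note: 0% = median of test compound wells and 100% = no enzyme DMSO wells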
KLK7 zymogen act: proKLK7 (human) activation, primary screen | P49862 | purified proKLK7, EDANS-DABCYL substrate fluorescence; 100% is mature enzyme control, 0% vehicle | activation, % at 7 µM | 0.9% of 370,000 active;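 active = activation above the mean of all tested compounds plus 3 SD, computed per campaign excluding outliers beyond control limits, cut at about 13% in these data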
ADAM17 inh: inhibitors of human ADAM17; inhibition, % at 6.95 µM; 0.83% of 370,000 active; P78536; recombinant ADAM17, EDANS/DABCYL FRET peptide cleavage;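 active = inhibition above the mean of compounds lying between control limits plus 3 SD, set per campaign, cut at about 8.5% in these data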;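 note: 0% = DMSO-only wells as the low control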
ADAM10 inh: inhibitors of human ADAM10. O14672. recombinant ADAM10, EDANS/DABCYL FRET peptide cleavage, 3 h. inhibition, % at 7 µM. 0.62% of 370,000 active. AID 720582;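 active = inhibition above a per-campaign cutoff equal to the mean of compounds falling between control-based bounds plus 3 SD, cut at about 20% in these data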;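 note: 0% = DMSO wells while the 100% control is not disclosed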
Target sequence (O14672 214-748 limits assumed): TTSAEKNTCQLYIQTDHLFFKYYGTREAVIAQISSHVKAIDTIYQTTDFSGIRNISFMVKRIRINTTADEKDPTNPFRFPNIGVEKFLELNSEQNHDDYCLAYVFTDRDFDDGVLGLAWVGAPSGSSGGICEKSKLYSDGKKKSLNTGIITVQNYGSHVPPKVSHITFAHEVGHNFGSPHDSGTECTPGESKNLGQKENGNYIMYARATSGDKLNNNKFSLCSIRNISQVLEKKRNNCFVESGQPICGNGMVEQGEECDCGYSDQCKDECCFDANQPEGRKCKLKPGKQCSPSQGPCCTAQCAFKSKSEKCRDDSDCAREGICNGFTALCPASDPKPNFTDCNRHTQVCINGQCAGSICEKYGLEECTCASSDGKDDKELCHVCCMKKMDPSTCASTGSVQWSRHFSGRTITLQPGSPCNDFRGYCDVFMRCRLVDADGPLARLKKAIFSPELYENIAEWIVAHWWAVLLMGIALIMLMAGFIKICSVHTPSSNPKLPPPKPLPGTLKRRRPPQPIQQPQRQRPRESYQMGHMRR
PLCg1 inh: PLC-gamma1 (human) inhibition, primary screen; inhibition, % at 12.2 µM; purified PLC-gamma1, fluorogenic substrate, fluorescence; P19174; AID 720700; 0.84% of 370,000 active; in the data active = inhibition above about 9.5%
PLC-beta3 inh: inhibitors of human phospholipase C beta3; Q01970; Purified PLC-beta3, fluorogenic substrate, fluorescence; inhibition, % at 12.2 µM; 0.18% of 370,000 active; AID 720704; in the data active = inhibition above about 11%;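 note: 0% = median of compound wells on plate and 100% = full blocker control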
ADAM10 ctr: ADAM10 inhibition, counter-screen for ADAM17 exosite hits. shares compounds with ADAM17 inh. recombinant ADAM10, EDANS/DABCYL FRET peptide cleavage, 3 h. inhibition, % at 6.95 µM. 47% of 2,900 active. AID 743256;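 active = mean inhibition over the triplicate runs exceeds the activity threshold set in the earlier primary screen, cut at about 20% in these data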;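 note: 0% = DMSO wells and 100% = marimastat wells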
ADAM17 confirm: confirmation of inhibitors of human ADAM17 | shares compounds with ADAM17 inh | recombinant ADAM17, EDANS/DABCYL QFRET peptide cleavage | inhibition, % at 6.95 µM | 65% of 2,900 active | AID 743257;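 active = mean inhibition across replicates above the hit cutoff set in the primary screen, cut at about 8.5% in these data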;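 note: 0% = DMSO wells and 100% = marimastat wells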
* = called active by the depositor; i = inactive; nt = not tested or not shown.

SMILES | sPLA2-III inh | KLK7 zymogen act | ADAM17 inh | ADAM10 inh | PLCg1 inh | PLC-beta3 inh | ADAM10 ctr | ADAM17 confirm
CCn1c(SCC(=O)Nc2ccc(NC(=O)c3ccco3)cc2)nnc1-c1cccs1 | 3 | 100* | 8.8* | 9 | 8 | 4 | 10 | 4
COC(=O)C[C@@H]1CC[C@H]2[C@@H](COc3ccc(NC(=O)Nc4cccc(F)c4)cc3C(=O)N2C)O1 | -12 | 0 | -2 | -1 | 1 | 0 | nt | nt
O=C(Nc1ccc2c(c1)OCO2)NC1CCCCN(Cc2cccc(Cl)c2)C1=O (configuration not stated) | 6 | 0 | -5 | -5 | 0 | 1 | nt | nt
Cc1cc(C(=O)COC(=O)CC2Sc3ccccc3NC2=O)c(C)n1-c1ccc(Br)cc1 (configuration not stated) | -11 | -1 | 8.8* | 13 | -2 | -3 | 7 | 8
S=C(NCCc1ccc(Cl)cc1)Nc1ccc(Cl)cc1Cl | 4 | 0 | 16* | 29* | 1 | 6 | 34* | 19*
CCCCNS(=O)(=O)/C=C/c1ccccc1CNC(=O)OC(C)(C)C | -5 | 1 | -1 | 1 | 0 | 1 | nt | nt
Cn1cnnc1SCC(=O)c1cccc([N+](=O)[O-])c1 | -26 | 0 | 8.7* | 10 | 5 | 9 | 2 | 3
COc1ccc(-c2ccc3c(n2)CCCN3S(=O)(=O)c2ccccc2)cc1 | 3 | 1 | -3 | -13 | -7 | -15 | nt | nt
COC(=O)C1=C(C)N(Cc2ccccc2C(F)(F)F)C(=NCc2ccccc2)NC1CCc1ccccc1 (configuration not stated) | 6 | 0 | -3 | 7 | 3 | -5 | nt | nt
CN(CC(=O)Nc1ccc(Cl)c(C(F)(F)F)c1)C(=O)c1ccc(OCC2CCCO2)cc1 (configuration not stated) | -22 | 0 | 8.7* | 13 | 3 | -15 | 25* | 9.7*
CC(=O)c1cc(-c2cc(C(F)(F)F)cc(C(F)(F)F)c2)c(=O)n2c1CCC2 | 3 | 0 | -5 | -10 | 0 | 0 | nt | nt
CC(C)(C)OC(=O)C[C@@H]1C/C=C\C[C@H](CC(=O)N[C@H](CO)Cc2ccccc2)C(=O)N2CCC[C@H]2COC1=O | -4 | 0 | 9.2* | 5 | 3 | 7 | 4 | 11*
O=S(=O)(NCCC(c1ccc(F)cc1)c1ccco1)c1ccccc1 (configuration not stated) | -39 | 0 | 13* | 15 | 1 | 1 | 18 | 11*
S=C(NCc1ccccc1)N/N=C/c1cccs1 | 8 | 0 | 2 | 3 | 3 | -2 | nt | nt
COC(=O)C1=C(C)N(Cc2ccccc2C(F)(F)F)C(=NCC2CC2)NC1c1ccc(F)cc1 (configuration not stated) | -3 | 0 | -5 | -11 | 0 | 3 | nt | nt
COC(=O)[C@]12C[C@H](CC(=O)NCc3ccccc3)C(=O)N(Cc3ccco3)C1=C[C@H](COCc1ccccc1)O[C@@H]2C | -11 | 0 | 10* | 6 | 8 | 1 | 27* | 12*
CN(C)S(=O)(=O)c1ccc(Cl)c(NC(=O)COC(=O)CCC2CCCCC2)c1 | -46 | 1 | 12* | 18 | 5 | 6 | 32* | 17*
Cn1c(=O)c2cc(NC(=O)NCCc3ccccc3)ccc2n1Cc1ccccc1 | 1 | 8 | i | i | -364 | -480 | nt | nt
Cc1ccc(CN2CCCCC(NC(=O)Nc3ccccc3F)C2=O)cc1 (configuration not stated) | 0 | 0 | -1 | -2 | 0 | -1 | nt | nt
COc1ccc(C)cc1S(=O)(=O)N(C)CC(=O)NC1CC1 | 4 | 1 | -1 | 2 | 0 | 2 | nt | nt
Cc1cc(N2CCN(Cc3ccccc3)CC2)n2nc(C)nc2n1 | 3 | 0 | 1 | 0 | -4 | -7 | nt | nt
COc1cc(NC(=O)Nc2ccc3c(c2)OCO3)cc(OC)c1OC | -4 | -1 | -2 | 1 | -1 | 1 | nt | nt
O=C(NCCC1CCCCN1S(=O)(=O)c1ccccc1)C(=O)Nc1ccc(F)cc1 (configuration not stated) | 8 | 0 | 9.7* | -11 | 2 | -8 | 11 | 8
CCN(CC)c1nc2c3c(nc4c(c3c1C#N)CC(=O)N4c1ccc(Cl)cc1)NC(C)=N2 | 3 | -3 | -11 | -36 | -89 | -92 | nt | nt
Cc1ccc(C(=O)Nc2ncccc2C)o1 | -6 | 0 | 2 | 2 | 3 | -2 | nt | nt
SMILES | sPLA2-III inh | KLK7 zymogen act | ADAM17 inh | ADAM10 inh | PLCg1 inh | PLC-beta3 inh | ADAM10 ctr | ADAM17 confirm
Cc1[nH]ncc1-c1nc2ccccc2[nH]1 | -1 | 0 | -3 | 6 | -30 | -40 | nt | nt
O=C(C1=C[C@@H](C2CCCCC2)C[C@@H](OCc2ccc(CO)cc2)O1)N1CCN(Cc2ccc3c(c2)OCO3)CC1 | -33 | 1 | 10* | 18 | 6 | 9 | 27* | 18*
O=C(COC(=O)CNS(=O)(=O)c1cccc(Br)c1)Nc1ccccc1Sc1ccccc1 | -24 | 0 | 9.9* | 15 | 2 | 3 | 27* | 15*
Cc1ccc2c(c1)-c1c(cnn1CC(=O)NCCc1ccc(Cl)cc1)CO2 | 3 | 1 | -2 | -3 | 0 | 0 | nt | nt
CS(=O)(=O)N1CCC[C@]2(CC[C@@H](CCC#N)O2)C1 | 3 | 0 | 0 | -2 | -1 | 2 | nt | nt
Cc1cc(NC(=O)CCSc2ccccc2)ccc1Br | -6 | 0 | 9.2* | 19 | 5 | 4 | 22* | 14*
CC(=O)c1cccc(NC(=O)C2=CC(c3cccs3)=NS(=O)(=O)N2C)c1 | -16 | 1 | 0 | -2 | -3 | -7 | nt | nt
COc1ccc(NC(=O)COc2ccccc2Cc2ccccc2)cc1S(N)(=O)=O | -31 | 0 | 11* | 19 | 6 | -5 | 8 | 2
COc1ccc(C2(C)NC(=O)N(CC(=O)Nc3ccc4c(c3)OCO4)C2=O)cc1OC (configuration not stated) | -5 | -1 | 11* | 12 | -3 | -3 | 13 | 9.0*
CCOC(=O)[C@]12CCCC=C1N(Cc1cccc3ccccc13)C(=O)[C@H](CC(=O)NCc1cccc3ccccc13)C2 | -13 | 0 | 11* | 6 | 0 | 1 | 12 | 5
